Test results published in PubChem BioAssay.
Active and inactive are the calls of the source. Unless noted, how the calls were made is not given here.

Tests used:
[1] = compounds binding Alexa647 anti-His antibody – biochemical, small-molecule microarray, 635 nm fluorescence, artefact control for SMM control protein annotation, primary screen (AID 1128); conditions: higher = more signal;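 further: score merges feature fluorescence with signal-to-noise for each printed compound spot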
[2] = test system: Human papillomavirus type 1a E7 protein (residues 1-88); assay: HPV1a E7 small-molecule binders, primary screen, biochemical, small-molecule microarray, residues 1-88, 635 nm (AID 1129); conditions: small-molecule microarray binding, fluorescence 635 nm; higher = more signal
[3] = molecular target: Focal adhesion kinase 1 (Homo sapiens) (UniProt Q05397); assay: PTK2 protein binding on printed compound slides – biochemical, small-molecule microarray, 635/667 nm fluorescence, BSA, DTT, primary screen (AID 1130); conditions: 635 nm fluorescence, higher = more signal;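 further: composite of spot emission at 667 nm and signal to noise over triplicate slides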
Focal adhesion kinase 1 (Homo sapiens), sequence (Q05397 whole entry, looked up): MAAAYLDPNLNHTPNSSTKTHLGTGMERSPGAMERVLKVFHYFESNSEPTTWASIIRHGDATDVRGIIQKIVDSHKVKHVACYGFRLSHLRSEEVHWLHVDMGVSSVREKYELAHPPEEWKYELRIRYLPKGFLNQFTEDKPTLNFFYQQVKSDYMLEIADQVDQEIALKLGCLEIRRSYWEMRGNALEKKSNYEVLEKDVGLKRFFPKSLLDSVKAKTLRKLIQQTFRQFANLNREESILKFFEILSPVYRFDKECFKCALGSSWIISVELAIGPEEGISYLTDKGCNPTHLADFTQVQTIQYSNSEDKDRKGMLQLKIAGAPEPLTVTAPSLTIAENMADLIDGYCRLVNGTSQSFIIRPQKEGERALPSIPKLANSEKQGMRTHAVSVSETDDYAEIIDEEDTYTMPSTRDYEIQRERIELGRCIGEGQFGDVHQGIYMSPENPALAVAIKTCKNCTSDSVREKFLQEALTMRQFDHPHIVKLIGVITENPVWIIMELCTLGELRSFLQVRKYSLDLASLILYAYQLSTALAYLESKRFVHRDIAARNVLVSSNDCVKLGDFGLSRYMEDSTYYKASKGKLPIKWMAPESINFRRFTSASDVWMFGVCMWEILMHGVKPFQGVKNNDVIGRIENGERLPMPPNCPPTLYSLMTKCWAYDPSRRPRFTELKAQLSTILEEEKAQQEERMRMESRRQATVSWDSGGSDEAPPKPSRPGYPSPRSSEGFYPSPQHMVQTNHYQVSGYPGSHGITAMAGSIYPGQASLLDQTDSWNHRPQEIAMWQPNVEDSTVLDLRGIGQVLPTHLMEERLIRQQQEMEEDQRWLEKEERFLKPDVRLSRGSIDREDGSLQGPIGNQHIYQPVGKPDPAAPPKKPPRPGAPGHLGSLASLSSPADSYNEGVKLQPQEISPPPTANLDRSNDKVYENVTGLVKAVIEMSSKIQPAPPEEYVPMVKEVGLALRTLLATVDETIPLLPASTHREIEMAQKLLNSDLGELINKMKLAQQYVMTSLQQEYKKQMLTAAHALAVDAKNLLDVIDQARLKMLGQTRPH

[4] = test system: Fibrinogen (Alexa647-labelled); assay: Alexa647-fibrinogen binding to printed small molecules – biochemical, small-molecule microarray, 635/667 nm fluorescence, artefact control for SMM control-protein annotation, profiling panel (AID 1131); conditions: fibrinogen-A647 binding fluorescence, higher = more signal;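 further: z-score merges 667 nm fluorescence with per-spot signal-to-noise over triplicate slides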
[5] = molecular target: Follistatin (Homo sapiens) (UniProt P19883); assay: FST protein binding to printed compounds – biochemical, small-molecule microarray, 635/667 nm fluorescence, primary screen (AID 1132); conditions: 635 nm fluorescence, higher = more signal
Follistatin (Homo sapiens), sequence (P19883 whole entry, looked up): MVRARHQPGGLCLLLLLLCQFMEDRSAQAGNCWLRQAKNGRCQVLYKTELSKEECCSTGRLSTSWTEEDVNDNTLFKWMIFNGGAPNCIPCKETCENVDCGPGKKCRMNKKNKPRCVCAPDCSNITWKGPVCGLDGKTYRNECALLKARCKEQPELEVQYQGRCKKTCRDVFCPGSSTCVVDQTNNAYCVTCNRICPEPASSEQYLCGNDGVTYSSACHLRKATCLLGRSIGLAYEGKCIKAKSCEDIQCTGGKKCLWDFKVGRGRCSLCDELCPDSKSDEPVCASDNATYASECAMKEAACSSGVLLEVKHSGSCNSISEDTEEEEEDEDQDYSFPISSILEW

[6] = molecular target: Fibroblast growth factor 2 (Homo sapiens) (UniProt P09038); assay: basic fibroblast growth factor binding to printed compounds – biochemical, small-molecule microarray, 635/667 nm fluorescence, primary screen (AID 1133); conditions: FGF2, fluorescence 635/667, higher = more signal
Fibroblast growth factor 2 (Homo sapiens), sequence (P09038 whole entry, looked up): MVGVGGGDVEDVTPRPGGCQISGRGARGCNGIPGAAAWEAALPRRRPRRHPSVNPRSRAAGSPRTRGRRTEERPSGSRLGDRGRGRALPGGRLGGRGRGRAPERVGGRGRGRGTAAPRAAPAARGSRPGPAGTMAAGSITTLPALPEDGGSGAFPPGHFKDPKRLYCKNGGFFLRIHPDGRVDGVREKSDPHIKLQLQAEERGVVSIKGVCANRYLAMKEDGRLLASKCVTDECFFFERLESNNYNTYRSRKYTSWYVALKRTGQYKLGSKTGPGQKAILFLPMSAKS

[7] = JC-1 mitochondrial potential readout, lung cancer cells – cell-based, A549, JC-1 fluorescence, basal, 24 h, 100 nL, profiling panel (AID 1138); conditions: higher = more signal;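 further: A549 lung adenocarcinoma cells under basal conditions with no added stimulus; test concentration not given here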
Lefty1 = Lefty1 protein binding to printed compounds – biochemical, small-molecule microarray, 635/667 nm fluorescence, primary screen (AID 1139); conditions: fluorescence 635/667, higher = more signal
[8] = test system: wheat germ agglutinin (Triticum aestivum), Alexa647-labelled; assay: Alexa647-WGA lectin binding to printed small molecules – biochemical, small-molecule microarray, 635/667 nm fluorescence, artefact control for SMM control-protein annotation, profiling panel (AID 1140); conditions: WGA-A647 binding, 635 nm fluorescence, higher = more signal;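 further: score merges 667 nm feature emission with signal to noise over triplicate slides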
[9] = molecular target: Luciferin 4-monooxygenase (Photinus pyralis) (UniProt P08659); assay: inhibition of purified Photinus pyralis luciferase – biochemical, luminescence, purified enzyme, 2006 set, primary screen (AID 1141); conditions: purified firefly luciferase, SteadyGlo luminescence, 30 min; higher = more signal, called active from +8 up or from −8 down;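 further: cell-free assay with purified firefly luciferase at 100 ng per well in PBS; test concentration not given here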
Luciferin 4-monooxygenase (Photinus pyralis), sequence (P08659 whole entry, looked up): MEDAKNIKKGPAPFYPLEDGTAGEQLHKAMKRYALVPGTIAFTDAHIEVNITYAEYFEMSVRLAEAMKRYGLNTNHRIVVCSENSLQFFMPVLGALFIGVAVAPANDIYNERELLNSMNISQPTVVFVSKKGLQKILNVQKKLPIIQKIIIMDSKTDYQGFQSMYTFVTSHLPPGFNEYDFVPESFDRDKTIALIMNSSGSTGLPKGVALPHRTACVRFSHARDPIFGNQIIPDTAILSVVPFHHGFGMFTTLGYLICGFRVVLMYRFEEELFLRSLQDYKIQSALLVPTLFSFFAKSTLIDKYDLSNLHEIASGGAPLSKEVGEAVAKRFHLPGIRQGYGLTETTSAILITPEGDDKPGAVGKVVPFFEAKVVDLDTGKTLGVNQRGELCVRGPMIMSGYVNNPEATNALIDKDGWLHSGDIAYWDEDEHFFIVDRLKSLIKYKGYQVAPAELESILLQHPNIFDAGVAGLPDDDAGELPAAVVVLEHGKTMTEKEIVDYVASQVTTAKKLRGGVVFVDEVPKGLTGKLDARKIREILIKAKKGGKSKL

[10] = test system: Wnt5a (protein binding on small-molecule microarray); assay: small molecules binding Wnt5a protein – biophysical, small-molecule microarray, 635/667 nm fluorescence, primary screen (AID 1142); conditions: 635 nm fluorescence, higher = more signal;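 further: fluorescence read at 667 nm with signal to noise per printed feature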
[11] = ATP-based viability of Huh7 replicon cells – cell-based, CellTiter-Glo luminescence, basal, 48 h, cytotoxicity control for HCV replication inhibitor project, primary screen (AID 1143); conditions: higher = more signal, called active from +8 up or from −8 down;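 further: Huh7 hepatoma cells carrying a hepatitis C replication reporter with no stimulus; test concentration not given here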
[12] = Pseudomonas biofilm growth suppression – PAO1 strain, BacTiter-Glo luminescence, LB-PBS, primary screen (AID 1144); conditions: P. aeruginosa PAO1 biofilm, 12 h, higher = more signal
[13] = basal CRE-LacZ reporter activity in PC12 – cell-based, unstimulated, primary screen (AID 1145); conditions: no forskolin, luminescence, 4.5 h, higher = more signal, called active from +8 up or from −8 down
[14] = forskolin-driven CRE-LacZ activity in PC12 – cell-based, CRE-LacZ reporter, forskolin-stimulated, primary screen (AID 1146); conditions: luminescence, 4.5 h, higher = more signal, called active from +8 up or from −8 down;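 further: PC12 cells with 6xCRE LacZ reporter stimulated by forskolin 10 µM; beta-galactosidase reporter signal reflecting CREB driven transcription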
[15] = molecular target: Streptavidin (Streptomyces avidinii) (UniProt P22629); assay: compounds binding control protein streptavidin – biophysical, small-molecule microarray, 635/667 nm fluorescence, artefact control for SMM compound annotation, primary screen (AID 1147); conditions: higher = more signal;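 further: signal reflects streptavidin binding to arrayed compounds as a control protein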
Streptavidin (Streptomyces avidinii), sequence (P22629 whole entry, looked up): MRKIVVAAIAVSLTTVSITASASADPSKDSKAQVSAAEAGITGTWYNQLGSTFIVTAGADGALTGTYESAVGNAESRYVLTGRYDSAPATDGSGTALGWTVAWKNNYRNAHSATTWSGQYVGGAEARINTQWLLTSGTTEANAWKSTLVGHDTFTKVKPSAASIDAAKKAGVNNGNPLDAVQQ

[16] = probe aInhba binding on compound microarray – biochemical, small-molecule microarray, 635/667 nm fluorescence, primary screen (AID 1148); conditions: higher = more signal;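 further: score merges 667nm spot fluorescence with signal-to-noise for antibody binding to printed compounds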
Torsin-1A (Homo sapiens) [17] = molecular target: Torsin-1A (Homo sapiens) (UniProt O14656); assay: TOR1A wild-type binding on microarray – cell lysate, small-molecule microarray, lysate, 635/667 nm, primary screen (AID 1149); conditions: COS7 hTOR1A-WT lysate, 635 nm fluorescence, higher = more signal
Torsin-1A (Homo sapiens), sequence (O14656 whole entry, looked up): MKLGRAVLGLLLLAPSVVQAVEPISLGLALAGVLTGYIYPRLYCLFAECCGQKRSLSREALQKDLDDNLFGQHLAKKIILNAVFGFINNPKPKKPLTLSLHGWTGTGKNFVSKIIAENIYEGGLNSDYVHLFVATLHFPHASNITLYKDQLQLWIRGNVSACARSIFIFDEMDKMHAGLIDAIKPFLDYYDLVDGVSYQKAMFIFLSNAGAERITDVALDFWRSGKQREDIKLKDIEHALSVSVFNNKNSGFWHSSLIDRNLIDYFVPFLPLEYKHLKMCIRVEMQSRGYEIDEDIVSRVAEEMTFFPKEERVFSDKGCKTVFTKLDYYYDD

Torsin-1A (Homo sapiens) [18] = molecular target: Torsin-1A (Homo sapiens) (UniProt O14656); assay: torsin A mutant lysate binding on microarrays – cell lysate, small-molecule microarray, COS7 lysate, 635/667 nm fluorescence, primary screen (AID 1150); conditions: COS7 hTOR1A mutant lysate, 635 nm fluorescence, higher = more signal;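 further: score pools 667 nm emission and signal to noise measuring lysate protein binding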
[19] = test system: Sonic hedgehog protein (Shh); assay: Sonic hedgehog microarray binding compounds – biochemical, small-molecule microarray, 635/667 nm fluorescence, primary screen (AID 1151); conditions: 635 nm fluorescence, higher = more signal;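 further: Shh protein binding to compounds spotted on small-molecule microarray slides; score combines spot fluorescence intensity with signal-to-noise across triplicate slides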

| Compound | composite z-score [1] | composite z-score [2] | composite z-score [3] | composite z-score [4] | composite z-score [5] | composite z-score [6] | z-score [7] | composite z-score (Lefty1) | composite z-score [8] | z-score [9] | composite z-score [10] | z-score [11] | z-score [12] | z-score [13] | z-score [14] | composite z-score [15] | composite z-score [16] | composite z-score (Torsin-1A (Homo sapiens) [17]) | composite z-score (Torsin-1A (Homo sapiens) [18]) | composite z-score [19] |
| --- | --- | --- | --- | --- | --- | --- | --- | --- | --- | --- | --- | --- | --- | --- | --- | --- | --- | --- | --- | --- |
| CC(C)N1C(=O)[C@@]2(c3ccc([N+](=O)[O-])cc3)CC(=O)N(C3CCCCC3)[C@@H]2c2ccc(CO)cc21 | 0.111 | -0.695 | -0.0713 | -0.387 | 1.03 | 0.356 | -0.24 | 0.297 | -0.246 | 1.1 (inactive) | -0.0311 | -0.311 (inactive) | -1.16 (inactive) | -0.464 (inactive) | -0.144 (inactive) | -0.196 | -0.045 | -0.36 | -0.123 | 1.02 |
| C=CCOC(=O)[C@@H]1[C@H]2C(=O)O[C@H](c3ccccc3)[C@H](c3ccccc3)N2[C@H](c2ccc(OCCOC(=O)[C@H]3C[C@H]4C(=O)N[C@@H](CCCCNC(C)=O)C(=O)N4[C@H]3c3cccc(OCCO)c3)cc2)[C@@]12C(=O)Nc1ccc(I)cc12 | 1.98 | 1.19 | 0.323 | 0.777 | 1.43 | 1.45 | -1.11 | 1.28 | -0.045 | -0.662 (inactive) | 0.218 | -0.495 (inactive) | -0.929 (inactive) | -0.256 (inactive) | 0.215 (inactive) | 0.356 | -0.0313 | 1.01 | 0.495 | 1.89 |
| NC(=O)N1C(=O)C2C(C1=O)C1C=C(c3ccc(CO)cc3)C2C(C2CC2)N1Cc1sc2ccccc2c1Cl (stereo not given) | 2.42 | 1.13 | -0.159 | 0.985 | 0.855 | 1.62 | 1.46 | 1.16 | 1.12 | -2.36 (inactive) | 0.323 | -3.73 (inactive) | 0.447 (inactive) | 4.42 (inactive) | -1.63 (inactive) | 1.43 | -0.0313 | 1.19 | 0.83 | 1.38 |
| CO[C@H]1O[C@H](CO)[C@@H](OC(=O)Nc2ccc(C(F)(F)F)cc2)[C@H](OC(=O)Nc2ccc3c(c2)OCO3)[C@H]1OC(=O)Nc1ccc2c(c1)OCO2 | 2.97 | 1.17 | 1.33 | 0.806 | 0.977 | 0.395 | -1.16 | 0.871 | 1.07 | -7.72 (inactive) | 0.259 | -4.23 (inactive) | 0.558 (inactive) | 1.54 (inactive) | 1.38 (inactive) | 0.656 | 0.234 | 0.201 | 0.746 | 0.99 |
| CCOC(=O)C1=CC[C@@H](c2cc(Cl)ccc2Cl)N(S(=O)(=O)c2ccc(C)cc2)[C@H]1c1ccc(OC)cc1 | -0.128 | -0.199 | 0.262 | -1.17 | 0.258 | -0.413 | 0.581 | -0.526 | 0.0203 | 0.953 (inactive) | 1.11 | -4.08 (inactive) | 0.42 (inactive) | 0.472 (inactive) | -0.555 (inactive) | 0.0102 | 0.482 | 0.234 | 0.42 | 0.172 |
| CCCNC(=O)[C@@]1(c2ccc([N+](=O)[O-])cc2)CC(=O)N(C2CCCCC2)[C@@H]1c1ccc(CO)cc1I | 2.18 | 0.949 | 0.178 | 0.34 | 1.21 | 1.52 | 1.4 | 1.01 | 1.1 | -0.424 (inactive) | 1.01 | -4.24 (inactive) | -0.326 (inactive) | -0.682 (inactive) | 1.18 (inactive) | 0.277 | 0.306 | 0.224 | 0.451 | 1.85 |
| CC(C)(C)OC(=O)CC[C@@]1(C(=O)O)N=C(c2ccc(OCCCO)cc2)O[C@@H]1c1ccccc1CN=[N+]=[N-] | 2.7 | 0.807 | 0.399 | 0.85 | 0.367 | -0.279 | 0.792 | -0.816 | 0.851 | -2.19 (inactive) | 0.48 | 0.625 (inactive) | -0.21 (inactive) | -0.128 (inactive) | -0.912 (inactive) | 0.725 | 0.239 | 0.0835 | 0.104 | -1.03 |
| O=C1OCCC=C[C@H]2OC34C=CCN(c5ccc(Cl)cc5)C(=O)[C@H]3N(CCCCCO)C(=O)[C@@H]4C12 (stereo not given in full) | 3.41 | -0.457 | -0.226 | -0.929 | -0.514 | -0.297 | 2.6 | -0.314 | -0.21 | -1.31 (inactive) | -0.244 | -0.091 (inactive) | -0.622 (inactive) | 0.187 (inactive) | -0.382 (inactive) | -0.654 | -0.0986 | 0.0095 | 1.05 | 0.58 |
| O=C1O[C@@H](c2ccccc2)[C@@H](c2ccccc2)N2[C@@H](c3ccccc3OCCO)[C@]3(C(=O)Nc4ccc(C#CCCO)cc43)[C@@H](C(=O)N3CCN(c4ncccn4)CC3)[C@H]12 | 1.72 | 1.19 | 0.747 | 0.946 | 0.389 | -0.0344 | 0.679 | 0.081 | 0.65 | 0.27 (inactive) | 0.174 | -2.33 (inactive) | 0.608 (inactive) | 0.478 (inactive) | 2.99 (inactive) | 0.139 | -0.0448 | -0.566 | 0.224 | -0.105 |
| C=C(C(=O)CC[C@H](OC(=O)c1cccnc1)c1cccc(OCCO)c1)C(C)C | 0.0024 | -0.498 | -0.136 | -0.744 | -1.01 | -0.464 | 0.838 | 0.0695 | -0.168 | -0.894 (inactive) | -0.13 | -1.04 (inactive) | -0.285 (inactive) | 17.7 (active) | -0.464 (inactive) | 0.0502 | -0.0719 | 1.17 | -0.206 | 0.389 |
